Test results taken from the supplement of paper PMC4206461.
Values without a mark were called inactive.

What was measured:
[1] = system: Pseudomonas aeruginosa PA14 wild type; assay: respiration area under curve with compound as sole nitrogen source, 24 h (OmniLog AUC (arbitrary units)); higher = more respiration / better utilisation as nitrogen source, active = 2000 or more
Description: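 Biolog Phenotype MicroArray plates PM6-PM8: each di/tripeptide is the sole nitrogen source (IF-0 medium with succinate/ferric citrate and dye mix A). Tetrazolium reduction was read in the OmniLog every 15 min for 24 h at 37°C and summarised as area under the respiration curve (arbitrary units). The paper counts values below 2000 as no respiration and above 8000 as solid respiration. Replicate datasets are averaged.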

[2] = system: Pseudomonas aeruginosa PA14 dppBCDF deletion mutant; assay: respiration area under curve with compound as sole nitrogen source, 24 h (OmniLog AUC (arbitrary units)); higher = more respiration / better utilisation as nitrogen source, active = 2000 or more; extreme values may be limits of the assay
Description: (§1)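 Biolog Phenotype MicroArray plates PM6-PM8: each di/tripeptide is the sole nitrogen source. Tetrazolium reduction was read in the OmniLog every 15 min for 24 h at 37°C and summarised as area under the respiration curve (arbitrary units). Values below 2000 count as no respiration. Strain is the dipeptide ABC transporter deletion mutant.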

[3] = system: Pseudomonas aeruginosa PA14 dppA1-A5 penta mutant + pBBR5.DppA1 (PA14_58350); assay: respiration area under curve with compound as sole nitrogen source, 24 h (OmniLog AUC (arbitrary units)); higher = more respiration / better utilisation as nitrogen source, active = 2000 or more
Description: as §1, with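 “OmniLog” for “OmniLog every 15 min”, “SBP penta mutant complemented with DppA1 on a plasmid under its native promoter. Lys/His/Cys peptides are excluded.” for “dipeptide ABC transporter deletion mutant.”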

Row | Structure (SMILES) | respiration area under curve [1] | respiration area under curve [2] | respiration area under curve [3]
1 | CC[C@H](C)[C@H](NC(=O)[C@H](C)N)C(=O)O (plate: PM8) | 9130 (active) | 1150 | 
2 | C[C@H](N)C(=O)N[C@@H](C)C(=O)O (plate: PM6) | 8430 (active) | 6250 (active) | 7210 (active)
3 | CSCCC(NC(=O)C(N)C(C)C)C(=O)O (centres undefined) (plate: PM8) |  | 397 | 2570 (active)
4 | NC(N)=NCCC[C@H](NC(=O)[C@@H]1CCCN1)C(=O)O (plate: PM8) | 12100 (active) | 7840 (active) | 10300 (active)
5 | N[C@@H](Cc1ccc(O)cc1)C(=O)NCC(=O)O (plate: PM7) | 9630 (active) | 3760 (active) | 8600 (active)
6 | NC(CO)C(=O)NC(CCC(=O)O)C(=O)O (centres undefined) (plate: PM8) | 5470 (active) | 0 | 3950 (active)
7 | NCC(=O)NCC(=O)O (plate: PM6) |  | 98.5 | 2050 (active)
8 | C[C@@H](O)[C@H](N)C(=O)N[C@@H](CCC(N)=O)C(=O)O (plate: PM8) | 12100 (active) | 454 | 10400 (active)
9 | CSCC[C@H](N)C(=O)N[C@@H](CCC(N)=O)C(=O)O (plate: PM7) | 9160 (active) | 3640 (active) | 8220 (active)
10 | CC(C)[C@H](NC(=O)[C@@H](N)Cc1c[nH]c2ccccc12)C(=O)O (plate: PM8) |  | 0 | 1060
11 | NCC(=O)N[C@@H](Cc1ccccc1)C(=O)O (plate: PM6) | 2760 (active) | 350 | 2000 (active)
